Test system: M. mycetomatis strain mm55
Set-up: species or system Madurella mycetomatis MM55 hyphae; CellTiter-Glo 3D luminescence viability of fungal hyphae, single-point 2 uM library screen, per cent of growth control
Settings: primary screen, metabolic activity vs growth control; 96 h, 2 µM; inhibitor
Method: To determine the in vitro susceptibility of M. mycetomatis to the compounds, a hyphal inoculum was prepared as described elsewhere.[19] This M. mycetomatis hyphal suspension (60 µL) was added to each of the wells in the 384-well plate, leading to a final testing concentration of 2 µM per compound. Each plate also contained a growth control (60 µL of M. mycetomatis hyphal suspension, plus 0.6 µL of DMSO) and a negative control (60 µL of culture medium, plus 0.6 µL of DMSO). Plates were then incubated for 4 days at 37°C, after which 30 µL of CellTiter-Glo 3D Cell Viability reagent was added to every well.[19] After 25 min of incubation at room temperature, the luminescence was measured with a CytoFluor Series 4000 luminometer (PerSeptive Biosystems, Framingham, MA, USA). To determine the metabolic activity, the following formula was used: where, GC is growth control and NC is negative control. The luminescence measured for the GC is considered as 100% metabolic activity. The luminescence for the NC is considered as 0% metabolic activity. […] The Oncode Drug Repurposing library was based on the drug repurposing library from the Drug Repurposing Hub of the Broad Institute and recreated by the Oncode institute.[13] The library contained 5631 drugs.[18] […]

SMILES | % viability [%]
C[C@]12CC[C@@H]3c4ccc(OC(=O)N(CCCl)CCCl)cc4CC[C@H]3[C@@H]1CC[C@@H]2OP(=O)(O)O [ONC0003506, estramustine phosphatena] | 76.07
C[N+]1(C)CCc2cc3c(cc2[C@H]1[C@@H]1OC(=O)c2c1ccc1c2OCO1)OCO3 [ONC0000006, bicucullinemethochloride] | 85.19
